The results in this text go back to PubChem BioAssay.

The test system of test [1] is Wnt5a (protein binding on small-molecule microarray). The test can be described thus: small molecules binding Wnt5a protein – biophysical, small-molecule microarray, 635/667 nm fluorescence, primary screen (AID 1142).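 Also: fluorescence read at 667 nm with signal to noise per printed feature.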 The conditions noted are these: 635 nm fluorescence, higher = more signal.
Test [2] is described as follows: ATP-based viability of Huh7 replicon cells – cell-based, CellTiter-Glo luminescence, basal, 48 h, cytotoxicity control for HCV replication inhibitor project, primary screen (AID 1143).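 Also: Huh7 hepatoma cells carrying a hepatitis C replication reporter with no stimulus; test concentration not given here.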 The note with it: higher = more signal, called active from +8 up or from −8 down. (Replicon systems follow genome replication, usually without infectious particles.)
Test [3] is described as follows: Pseudomonas biofilm growth suppression – PAO1 strain, BacTiter-Glo luminescence, LB-PBS, primary screen (AID 1144). The note with it: P. aeruginosa PAO1 biofilm, 12 h, higher = more signal.
Test [4] in a line: basal CRE-LacZ reporter activity in PC12 – cell-based, unstimulated, primary screen (AID 1145). The note with it: no forskolin, luminescence, 4.5 h, higher = more signal, called active from +8 up or from −8 down.
Test [5] can be described thus: forskolin-driven CRE-LacZ activity in PC12 – cell-based, CRE-LacZ reporter, forskolin-stimulated, primary screen (AID 1146).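 Also: PC12 cells with 6xCRE LacZ reporter stimulated by forskolin 10 µM; beta-galactosidase reporter signal reflecting CREB driven transcription.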 The note with it: luminescence, 4.5 h, higher = more signal, called active from +8 up or from −8 down.
Test [6] has as its target Streptavidin (Streptomyces avidinii) (UniProt P22629). The test can be described thus: compounds binding control protein streptavidin – biophysical, small-molecule microarray, 635/667 nm fluorescence, artefact control for SMM compound annotation, primary screen (AID 1147).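 Also: signal reflects streptavidin binding to arrayed compounds as a control protein.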 The note with it: higher = more signal.
A short description of test [7]: probe aInhba binding on compound microarray – biochemical, small-molecule microarray, 635/667 nm fluorescence, primary screen (AID 1148).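 Also: score merges 667nm spot fluorescence with signal-to-noise for antibody binding to printed compounds.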 The note with it: higher = more signal.
Test [8] addresses Torsin-1A (Homo sapiens) (UniProt O14656). The test can be described thus: TOR1A wild-type binding on microarray – cell lysate, small-molecule microarray, lysate, 635/667 nm, primary screen (AID 1149). The note with it: COS7 hTOR1A-WT lysate, 635 nm fluorescence, higher = more signal.
For test [9] the target is unchanged. The test can be described thus: torsin A mutant lysate binding on microarrays – cell lysate, small-molecule microarray, COS7 lysate, 635/667 nm fluorescence, primary screen (AID 1150).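 Also: score pools 667 nm emission and signal to noise measuring lysate protein binding.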 The conditions noted are these: COS7 hTOR1A mutant lysate, 635 nm fluorescence, higher = more signal.
Test [10] deals with Sonic hedgehog protein (Shh). The test can be described thus: Sonic hedgehog microarray binding compounds – biochemical, small-molecule microarray, 635/667 nm fluorescence, primary screen (AID 1151).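 Also: Shh protein binding to compounds spotted on small-molecule microarray slides; score combines spot fluorescence intensity with signal-to-noise across triplicate slides.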 The conditions noted are these: 635 nm fluorescence, higher = more signal.
The nature of test [11]: optical density shifts of acrAB sulA E. coli – strain DRC41, OD650, 48 h, E. coli filamentation inducer project, primary screen (AID 1152).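 Also: E. coli MC1000 strain DRC41 lacking acrAB efflux pump and sulA.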 The conditions noted are these: higher = more signal, called active from +8 up or from −8 down.
The nature of test [12]: probe aLefty1 binding on compound microarray – biochemical, small-molecule microarray, 635/667 nm fluorescence, primary screen (AID 1153).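 Also: score merges spot fluorescence with signal-to-noise ratio from the scanned slide images.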 The note with it: higher = more signal.
Test [13] is described as follows: plasmodial surface anion channel blockers, osmotic lysis – cell-based, P. falciparum Indochina, OD700, 1 h, primary screen (AID 1154). The note with it: P. falciparum Indochina infected RBC osmotic lysis, higher = more signal, called active from +8 up or from −8 down.
The nature of test [14]: plasmodial surface anion channel blockers, osmotic lysis – cell-based, P. falciparum Indochina, OD700, 2 h, primary screen (AID 1155).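 Also: lysis reports solute entry through the parasite surface anion channel PSAC.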 The note with it: P. falciparum Indochina infected erythrocytes, higher = more signal, called active from +8 up or from −8 down.
A short description of test [15]: changes in parasitized red cell lysis, either direction – P. falciparum Indochina, OD700, 3 h, PSAC antagonist project, primary screen (AID 1156). The note with it: P. falciparum-infected erythrocytes, osmotic lysis, higher = more signal, called active from +8 up or from −8 down.
Test [16] in a line: plasmodial surface anion channel blockers, osmotic lysis – cell-based, P. falciparum Indochina, OD700, 18 h, primary screen (AID 1157). The note with it: P. falciparum Indochina infected erythrocytes, osmotic lysis OD700, 18 h; higher = more signal, called active from +8 up or from −8 down.
A short description of test [17]: S6 kinase pathway phospho-S6 level changes – cell-based, A549, cytoblot, luminescence, serum-stimulated, primary screen (AID 1158).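 Also: serum-stimulated A549 lung adenocarcinoma cells; signal is phosphorylated S6 detected by cytoblot immunostaining with HRP secondary.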 The conditions noted are these: 5 h, higher = more signal.
Test [18] deals with NADPH oxidase 2 (Homo sapiens) (UniProt P04839). Put plainly: compounds shifting NOX2 Amplex Red fluorescence – cell-based, HEK293-NOX2, PMA-stimulated, NOX inhibitor project, primary screen (AID 1159). Also: test concentration not given here. The note with it: 45 min, higher = more signal, called active from +8 up or from −8 down.
Sequence of NADPH oxidase 2 (Homo sapiens) (P04839 whole entry, looked up): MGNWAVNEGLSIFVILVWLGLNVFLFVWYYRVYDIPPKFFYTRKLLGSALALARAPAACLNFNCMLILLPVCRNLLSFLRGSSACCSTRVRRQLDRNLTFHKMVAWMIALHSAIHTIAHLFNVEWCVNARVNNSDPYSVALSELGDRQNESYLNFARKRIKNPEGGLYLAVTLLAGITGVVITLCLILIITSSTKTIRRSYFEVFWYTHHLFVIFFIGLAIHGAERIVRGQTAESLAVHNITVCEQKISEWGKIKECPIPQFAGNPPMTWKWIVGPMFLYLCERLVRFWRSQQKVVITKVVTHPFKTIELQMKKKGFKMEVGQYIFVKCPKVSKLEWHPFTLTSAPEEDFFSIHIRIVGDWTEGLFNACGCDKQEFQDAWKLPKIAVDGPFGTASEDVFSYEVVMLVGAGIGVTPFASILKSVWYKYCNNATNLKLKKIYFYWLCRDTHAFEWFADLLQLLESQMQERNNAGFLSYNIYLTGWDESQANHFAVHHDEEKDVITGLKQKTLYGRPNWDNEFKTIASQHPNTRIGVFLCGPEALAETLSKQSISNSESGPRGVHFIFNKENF
The target of test [19] is NADPH oxidase 4 (Homo sapiens) (UniProt Q9NPH5). Put plainly: compounds shifting NOX4 Amplex Red fluorescence – cell-based, HEK293-NOX4, tetracycline-induced, NOX inhibitor project, primary screen (AID 1160). The note with it: HEK293-NOX4, Amplex Red H2O2 fluorescence, 45 min; higher = more signal, called active from +8 up or from −8 down.
Sequence of NADPH oxidase 4 (Homo sapiens) (Q9NPH5 whole entry, looked up): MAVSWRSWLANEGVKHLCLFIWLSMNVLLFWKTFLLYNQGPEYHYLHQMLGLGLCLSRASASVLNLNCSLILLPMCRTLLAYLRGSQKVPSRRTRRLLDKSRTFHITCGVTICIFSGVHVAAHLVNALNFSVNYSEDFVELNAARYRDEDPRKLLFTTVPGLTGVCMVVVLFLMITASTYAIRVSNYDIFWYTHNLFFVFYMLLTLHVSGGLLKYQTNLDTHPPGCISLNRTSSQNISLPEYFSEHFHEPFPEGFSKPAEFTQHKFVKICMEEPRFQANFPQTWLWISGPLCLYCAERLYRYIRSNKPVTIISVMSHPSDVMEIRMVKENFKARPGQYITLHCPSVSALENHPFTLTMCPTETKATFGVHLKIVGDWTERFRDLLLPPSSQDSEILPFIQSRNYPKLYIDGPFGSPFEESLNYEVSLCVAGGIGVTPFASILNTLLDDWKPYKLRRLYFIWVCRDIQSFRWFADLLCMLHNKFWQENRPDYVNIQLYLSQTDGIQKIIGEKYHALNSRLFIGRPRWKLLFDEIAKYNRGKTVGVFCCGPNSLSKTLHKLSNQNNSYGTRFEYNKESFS
For test [20], the target named is NADPH oxidase 5 (Homo sapiens) (UniProt Q96PH1). The test can be described thus: compounds shifting NOX5 Amplex Red fluorescence – cell-based, HEK293-NOX5, NOX inhibitor project, primary screen (AID 1161). The conditions noted are these: HEK293-NOX5, ionomycin, 45 min, higher = more signal.
Sequence of NADPH oxidase 5 (Homo sapiens) (Q96PH1 whole entry, looked up): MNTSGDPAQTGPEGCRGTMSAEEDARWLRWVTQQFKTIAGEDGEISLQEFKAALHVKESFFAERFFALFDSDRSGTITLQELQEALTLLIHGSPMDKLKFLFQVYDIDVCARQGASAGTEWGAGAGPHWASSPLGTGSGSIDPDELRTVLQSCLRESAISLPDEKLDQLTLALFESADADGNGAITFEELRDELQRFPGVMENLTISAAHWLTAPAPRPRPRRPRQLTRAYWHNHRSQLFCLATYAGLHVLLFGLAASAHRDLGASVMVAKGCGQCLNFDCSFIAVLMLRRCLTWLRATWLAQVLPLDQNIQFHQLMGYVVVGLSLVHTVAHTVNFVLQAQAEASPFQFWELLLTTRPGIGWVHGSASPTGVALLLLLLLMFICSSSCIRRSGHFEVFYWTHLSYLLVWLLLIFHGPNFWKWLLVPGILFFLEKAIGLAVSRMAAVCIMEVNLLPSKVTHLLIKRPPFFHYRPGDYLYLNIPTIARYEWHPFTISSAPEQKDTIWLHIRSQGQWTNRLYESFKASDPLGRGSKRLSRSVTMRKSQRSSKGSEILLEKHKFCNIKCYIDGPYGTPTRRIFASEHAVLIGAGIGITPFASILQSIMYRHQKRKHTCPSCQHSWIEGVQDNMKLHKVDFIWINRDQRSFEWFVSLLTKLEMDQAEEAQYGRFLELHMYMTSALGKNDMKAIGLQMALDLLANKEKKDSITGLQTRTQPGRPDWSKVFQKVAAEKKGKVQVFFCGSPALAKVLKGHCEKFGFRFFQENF

Active and inactive are the calls of the source. Unless noted, no rule for the calls is given here.

Sequence of Streptavidin (Streptomyces avidinii) (P22629 whole entry, looked up): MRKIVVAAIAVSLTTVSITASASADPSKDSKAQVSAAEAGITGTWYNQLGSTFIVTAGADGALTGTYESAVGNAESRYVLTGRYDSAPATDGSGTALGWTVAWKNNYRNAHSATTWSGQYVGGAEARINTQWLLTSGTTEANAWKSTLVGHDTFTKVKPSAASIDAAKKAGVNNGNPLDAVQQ
Sequence of Torsin-1A (Homo sapiens) (O14656 whole entry, looked up): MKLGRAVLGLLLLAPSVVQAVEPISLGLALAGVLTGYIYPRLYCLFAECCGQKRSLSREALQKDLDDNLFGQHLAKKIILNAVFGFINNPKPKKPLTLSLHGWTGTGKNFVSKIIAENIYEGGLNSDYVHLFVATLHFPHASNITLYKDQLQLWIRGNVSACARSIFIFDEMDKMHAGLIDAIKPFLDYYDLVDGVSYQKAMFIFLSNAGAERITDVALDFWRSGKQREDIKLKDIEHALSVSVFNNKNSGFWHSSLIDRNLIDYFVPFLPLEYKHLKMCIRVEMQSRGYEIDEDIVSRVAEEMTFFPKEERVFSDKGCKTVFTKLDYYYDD

Take `[N-]=[N+]=NCc1ccccc1C[C@@]1(C(=O)NCCN2CCOCC2)N=C(c2ccc(OCCCO)cc2)O[C@@H]1c1ccccc1`: the composite z-score was found to be 0.366 in test [1]; 1.11 in test [6]; 0.302 in test [7]; 0.271 in test [8]; 0.57 in test [9]; 0.34 in test [10]. In [12], this compound yielded a composite z-score of 0.546. For the same compound, the z-score is -3.38 (inactive) in test [2]; 0.505 (inactive) in test [3]; 2.72 (inactive) in test [4]; 0.847 (inactive) in [5]; -1.58 (inactive) in test [11]; 25.3 (active) in test [13]. For the same compound, the z-score is 11.7 (active) in test [14]; 1.44 (inactive) in test [15]; 1.65 (inactive) in [16]; -0.28 in [17]; -1.48 (inactive) in test [18]; 0.731 (inactive) in [19]. Moreover, in test [20], the z-score worked out at 1.27.

In the case of `CC[C@@H](O[Si](C#C[Si](C(C)C)(C(C)C)C(C)C)(C(C)C)C(C)C)c1cn([C@H](CO)Cc2ccccc2)nn1`, the composite z-score in test [1] was -0.142; in [6], 0.391; in [7] it was 0.0104; in [8] it was 0.0922; in test [9] it was -0.209; in test [10], 1.24. The same compound displayed a composite z-score in test [12] of -0.0094. The z-score in [2] was 0.0926 (inactive); in test [3], -0.805 (inactive); in test [4], -0.607 (inactive); in test [5] it was -0.038 (inactive); in test [11], 0.922 (inactive); in test [13], 0.355 (inactive). The z-score in [14] is 0.49 (inactive); in test [15], -0.68 (inactive); in test [16], 0.0878 (inactive); in test [17] it was -0.116; in [18], -0.69 (inactive); in [19] it was 0.408 (inactive). Further, the z-score in test [20] is -0.133.

For `CCCCCN1CC=CC23O[C@@H]4/C=C\CCCOC(=O)C4[C@H]2C(=O)N(CCCCCO)[C@@H]3C1=O` (stereo not given in full), the composite z-score in [1] was -0.827; in test [6] it was -0.878; in [7] it was -0.128; in [8], -2.11; in test [9] it was -1.09; in test [10], -0.0251. The composite z-score in [12] was -0.255. In addition, the z-score in test [2] was -0.347 (inactive); in [3], -0.678 (inactive); in test [4] it was -1.03 (inactive); in [5], 0.0118 (inactive); in test [11], 1.83 (inactive); in test [13] it was 0.46 (inactive). The z-score in [14] is -0.618 (inactive); in [15], -1.29 (inactive); in [16], -1.27 (inactive); in [17], -0.0754; in test [18] it was 0.834 (inactive); in test [19], 0.0699 (inactive). Also, the z-score in test [20] is 1.41.

Regarding `CC(C)(C)OC(=O)N1[C@@H](C=C(Br)Br)COC1(C)C`, the composite z-score in test [1] was -0.0677; in test [6], 0.29; in test [7], -0.15; in [8] it was 0.396; in [9], 0.656; in test [10], 0.938. In [12], this compound came in with a composite z-score of -0.147. Also, the z-score was -2.04 (inactive) in test [2]; 0.278 (inactive) in [3]; -0.104 (inactive) in test [4]; 0.0695 (inactive) in test [5]; 1.98 (inactive) in test [11]; -0.794 (inactive) in [13]. The z-score in [14] is -1.16 (inactive); in test [15], -0.884 (inactive); in [16], -1.66 (inactive); in test [17], 0.855; in test [18] it was 2.82 (inactive); in test [19], 0.4 (inactive). Further, the z-score in test [20] was -0.152.
